The record followed here is PubChem BioAssay.

A short description of assay [1]: Wnt pathway potentiators raising nuclear beta-catenin – imaging, WNT3A-conditioned medium, mouse C2C12, NPC library, primary screen (AID 1117326; in the data active = nuclear beta-catenin stimulation mostly above about 4.2%, no sharp cut-off; inactive = mostly below about 10%). Particulars: stronger effect = higher value.
Assay [2] in a line: stimulators of insulin release from INS-1E, primary screen, cell-based, 5 mM glucose, NPC library (AID 1117329;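 active = compound raises insulin release from rat beta cells at 5 mM glucose, no numeric limit stated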). Particulars: rat INS-1E insulin secretion, at 10 µM, stronger effect = higher value.
Assay [3] in a line: growth inhibition of GSK3B-pretreated HCT116 cells – cell-based, CellTiter-Glo, 0.2 to 20 µM (AID 1117336;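 active = compounds lowering colon cancer cell viability after pretreatment blocking the GSK3B kinase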). Particulars: HCT116 viability after GSK3B inhibitor, at 20 µM, stronger effect = higher value.
Assay [4] can be described thus: inhibition of endothelial tube formation, primary screen, imaging, VEGF stimulated, CD31 staining, tube area, NPC library (AID 1117340;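 active = compound that reduces growth-factor-driven endothelial tube area in a mixed cell culture, no cutoff stated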). Conditions: VEGF-stimulated ADSC/ECFC co-culture, at 10 µM, stronger effect = higher value.
A short description of assay [5]: GLP1 release stimulators, primary, NCI-H716, NPC library (AID 1117341;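 active = compound raises GLP1 secretion from the human gut endocrine cells, with no numeric limit stated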). Conditions: NCI-H716 cells, at 10 µM, stronger effect = higher value.
The nature of assay [6]: HCT116 colon cancer cell growth inhibition, primary screen, CellTiter-Glo luminescence, NPC library (AID 1117342). Particulars: at 20 µM (top of the series). On the technique in general: ATP-based viability assays read luminescence as a measure of living cells.
Assay [7] is described as follows: reduced SW480 viability measured with CellTiter-Glo, NPC library, primary (AID 1117343;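 active = compounds that lower viability of the colon cancer cells in the luminescence readout, with no numeric limit stated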). Particulars: CellTiter-Glo luminescence; at 20 µM (top of the series).
A short description of assay [8]: NPC library primary testing for decreased DLD-1 cell viability via CellTiter-Glo (AID 1117346;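 active = compounds that lower survival of DLD-1 colon cancer cells in the luminescence readout, no cutoff given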). Particulars: DLD-1 viability, CellTiter-Glo luminescence; at 20 µM (top of the series).
A short description of assay [9]: liver-stage malaria parasite load reduction – cell-based, known kinase inhibitor set, luminescence, hepatoma host viability (AID 624392; call rule not given here;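 note: infected cells incubated roughly two days before readout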). Conditions: Plasmodium liver stage in hepatoma cells, luciferase luminescence, concentration not given here; liver cell % of control: measured here: host liver cell viability; parasite % of control: stronger effect = lower value.
Assay [10] can be described thus: altered dexamethasone sensitivity, NF-kB reporter, cell-based, luciferase, IL-1B stimulus (AID 624486; call rule not given here;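 for percent of negative control (+Dex): 100% = mean signal of vehicle control wells on the plate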). Particulars: IL-1B + dexamethasone, luminescence; percent of negative control (+Dex): actives lie on both sides, concentration not given here; z-score: measured here: IL-1B alone, no Dex.
The nature of assay [11]: C. elegans survival during P. aeruginosa infection – whole organism (AID 651566; call rule not given here;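 note: tested at 14 µM; sign flipped so higher z means a lower ratio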). Conditions: C. elegans killed by P. aeruginosa, survival ratio.
The nature of assay [12]: pro-inflammatory signaling induction in mouse macrophages – cell-based, murine, luminescence (AID 652131; call rule not given here). Conditions: murine macrophage pro-inflammatory reporter, stronger effect = higher value.
Assay [13] concerns the target Cellular tumor antigen p53 (Homo sapiens) (UniProt P04637). Nature of the assay: GFP-p53 level modulators in HPV16+ cells – imaging, known kinase inhibitor set, EGFP/DsRed ratio (AID 1053116; call rule not given here;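 note: cells exposed to compounds for 24 h at 37 °C before reading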). Conditions: GFP-p53 stability, stronger effect = higher value; EGFP object count: measured here: GFP-p53 positive objects count.
Assay [14] in a line: inducers of IRF3 signaling, differentiated THP-1 – cell-based, PMA-stimulated THP-1, luminescence (AID 1053176; call rule not given here). Particulars: PMA-differentiated THP-1, IRF3 reporter luminescence; stronger effect = higher value.
The nature of assay [15]: MELAS cybrid and Rieske KO viability enhancers – cell-based, MELAS cybrids, Rieske KO mouse fibroblasts, CellTiter-Glo, primary screen (AID 1508586;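 active = mean z-score across replicates of 1.96 or higher in either the MELAS or the Rieske mutant cell line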;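 note: z relative to plate mean and SD of compound and empty wells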). Conditions: low glucose.

Active and inactive are the calls of the source.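 Rule for the calls, unless noted: active = compounds that lower survival of HCT116 colon cancer cells in the luminescence readout, no numeric limit stated; inactive = the rest.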

Cellular tumor antigen p53 (Homo sapiens), sequence (P04637 whole entry, looked up): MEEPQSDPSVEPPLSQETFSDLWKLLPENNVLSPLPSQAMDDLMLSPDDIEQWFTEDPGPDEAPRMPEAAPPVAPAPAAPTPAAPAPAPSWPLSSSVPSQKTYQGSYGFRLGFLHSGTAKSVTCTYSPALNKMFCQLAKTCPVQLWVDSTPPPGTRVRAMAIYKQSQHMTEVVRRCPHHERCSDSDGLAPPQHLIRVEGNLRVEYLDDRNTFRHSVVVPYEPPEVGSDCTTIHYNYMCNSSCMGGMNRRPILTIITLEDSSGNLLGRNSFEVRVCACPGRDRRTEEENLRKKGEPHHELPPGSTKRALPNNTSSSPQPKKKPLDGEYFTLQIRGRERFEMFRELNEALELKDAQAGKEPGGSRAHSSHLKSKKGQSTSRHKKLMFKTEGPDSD

Turning to `CN1C2CCC(C)(C)C1CC(OC(=O)C(O)(c1cccs1)c1cccs1)C2` (centres undefined), the nuclear beta-catenin stimulation was -1.7% (inactive) in assay [1] (at 10 µM) and -0.6% in assay [1] (stimulation, at 2 µM). Also, the insulin secretion stimulation in assay [2] is 5.6% (inactive). For the same compound, the viability decrease in assay [3] is 8% (inactive). Further, in assay [4], the tube area decrease was 4.7% (inactive). Also, the GLP1 secretion stimulation in assay [5] was -0.7% (inactive). In addition, in [6], the inhibition of viability was 27.8% (inactive). Further, the viability decrease (inhibition) is 37.2% (inactive) in assay [7] and 27.7% (inactive) in assay [8].
`O=C(NC1NNC2NNC(c3cccnc3)CC21)C1CC1` (centres undefined) displayed a liver cell % of control in [9] of 79.6%. For the same compound, the parasite % of control in [9] was 32.1% (inactive). The percent of negative control (+Dex) in assay [10] was 166% (active). The z-score in assay [10] was -0.58; in [11], -1.13 (inactive); in assay [12] it was 4.01 (inactive); in assay [15] (MELAS cybrid survival, CellTiter-Glo 48 h, stronger effect = higher value), -1.09 (inactive); in [15] (Rieske KO mouse fibroblast survival, CellTiter-Glo 72 h) it was -0.386. In addition, the EGFP object count in [13] came to 52. The EGFP/DsRed ratio in assay [13] is 0.68 (active). The fraction signal in assay [14] was 0.001 (inactive).
Consider `CCOC(=O)NC(C)(C)Cc1ccc(Cl)cc1`, for which the nuclear beta-catenin stimulation in [1] (at 10 µM) was 7.3% (inactive); in [1] (stimulation, at 2 µM), -2.9%. Further, the insulin secretion stimulation in assay [2] was 2.1% (inactive). Further, the viability decrease in assay [3] was 13.6% (inactive). The tube area decrease in assay [4] is 65.4% (active). In addition, the GLP1 secretion stimulation in assay [5] was -1.8% (inactive). For the same compound, the inhibition of viability in assay [6] is 61.4% (active). The viability decrease (inhibition) in assay [7] is 31.1% (inactive); in [8], 3.85% (inactive).
As to `Nc1ccc(N)cc1`, the nuclear beta-catenin stimulation in [1] (at 10 µM) was -0.1% (inactive); in [1] (stimulation, at 2 µM) it was 0.8%. Moreover, in [2], the insulin secretion stimulation is -3.1% (inactive). The viability decrease in assay [3] was -2.35% (inactive). In addition, the tube area decrease in assay [4] was -29.4% (inactive). The GLP1 secretion stimulation in assay [5] was 4.2% (inactive). In addition, in assay [6], the inhibition of viability is 51% (active). Further, the viability decrease (inhibition) in assay [7] is 84.1% (active); in [8], -15.2% (inactive).
As to `O=C1c2ccccc2C(=O)C1C(=O)C(c1ccccc1)c1ccccc1`, the nuclear beta-catenin stimulation is 0.3% (inactive) in assay [1] (at 10 µM) and -0.1% in assay [1] (stimulation, at 2 µM). In addition, the insulin secretion stimulation in [2] is -2.2% (inactive). The viability decrease in [3] is 91.3% (active). Moreover, the tube area decrease in [4] was 78.8% (active). In addition, the GLP1 secretion stimulation in [5] is -5% (inactive). In [6], the inhibition of viability was 44.8% (inactive). The results for the viability decrease (inhibition) in assay [7] and in assay [8] were 120% (active) and 99.3% (active), respectively.
Consider `CCCOC(=O)c1cncn1C(C)c1ccccc1` (centres undefined), for which the nuclear beta-catenin stimulation in assay [1] (at 10 µM) is 3.6% (inactive); in assay [1] (stimulation, at 2 µM) it was 0.7%. Also, in [2], the insulin secretion stimulation was 4.8% (inactive). The viability decrease in [3] was -12.2% (inactive). Besides, in assay [4], the tube area decrease is -7.5% (inactive). The GLP1 secretion stimulation in [5] is 1.9% (inactive). Besides, the inhibition of viability in [6] was 11% (inactive). Also, the viability decrease (inhibition) was -24.3% (inactive) in assay [7] and 18.7% (inactive) in assay [8].
`CN1C(=O)NC(=O)C(C)(C2=CCCCC2)C1=O` (centres undefined): the nuclear beta-catenin stimulation in assay [1] (at 10 µM) was 1.5% (inactive); in [1] (stimulation, at 2 µM), 0.7%. In addition, the insulin secretion stimulation in [2] was -0.5% (inactive). The viability decrease in assay [3] is -11.4% (inactive). For the same compound, the tube area decrease in assay [4] was 0.1% (inactive). In assay [5], the GLP1 secretion stimulation was 0.1% (inactive). For the same compound, the inhibition of viability in assay [6] was -2.4% (inactive). Further, the viability decrease (inhibition) in [7] is 18.4% (inactive); in assay [8], -1.75% (inactive).
On to `O=C(CCl)c1ccc(Cl)cc1Cl`, for which the nuclear beta-catenin stimulation in assay [1] (at 10 µM) is 3.3% (active); in [1] (stimulation, at 2 µM), 45.6%. The insulin secretion stimulation in [2] was 4.4% (inactive). Further, in assay [3], the viability decrease is 66.2% (active). Besides, the tube area decrease in assay [4] was 104% (active). Besides, in assay [5], the GLP1 secretion stimulation was -6.4% (inactive). Moreover, the inhibition of viability in assay [6] was 88.3% (active). Also, the figures for the viability decrease (inhibition) in [7] and in assay [8] were 91.8% (active) and 64.8% (active), respectively.
